Measurements from PubChem BioAssay (NCATS).
Results filed as inconclusive are left out. Activity calls are given as the source filed them. Unless noted, the call rests on the fitted dose curve; in most records, active means well fitted curve in the direction sought with a large enough effect; inconclusive means small, poorly fitted or top-dose-only effect, or another doubt; inactive means no such curve, though single readings can be large; an effect the other way counts as inactive or inconclusive.

Columns and labels:
[1] = qHTS to identify inhibitors of the type 1 interferon - major histocompatibility complex class I in skeletal muscle: primary screen against the NCATS Pharmaceutical Collection (AID 1347407);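 further: luminescence of HiBiT knocked into endogenous HLA-B as interferon-induced MHC class I level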; further: potency means the concentration at half of the fitted maximal effect
Method in brief: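 Compounds […] were added to CRISPR-engineered HLA-B-HiBiT C25cl48 human myoblasts with 4.0 ng/ml IFN-beta. After 24 hrs at 37 C, cells were lysed and HiBiT luminescence measured.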

[2] = biological target: Protein phosphatase 1D (Homo sapiens) (UniProt O15297); assay: RapidFire Mass Spectrometry qHTS Assay for Modulators of WT P53-Induced Phosphatase 1 (WIP1) (AID 1347424); further: series mostly up to about 63 µM
Sequence of Protein phosphatase 1D (Homo sapiens) (O15297 whole entry, looked up): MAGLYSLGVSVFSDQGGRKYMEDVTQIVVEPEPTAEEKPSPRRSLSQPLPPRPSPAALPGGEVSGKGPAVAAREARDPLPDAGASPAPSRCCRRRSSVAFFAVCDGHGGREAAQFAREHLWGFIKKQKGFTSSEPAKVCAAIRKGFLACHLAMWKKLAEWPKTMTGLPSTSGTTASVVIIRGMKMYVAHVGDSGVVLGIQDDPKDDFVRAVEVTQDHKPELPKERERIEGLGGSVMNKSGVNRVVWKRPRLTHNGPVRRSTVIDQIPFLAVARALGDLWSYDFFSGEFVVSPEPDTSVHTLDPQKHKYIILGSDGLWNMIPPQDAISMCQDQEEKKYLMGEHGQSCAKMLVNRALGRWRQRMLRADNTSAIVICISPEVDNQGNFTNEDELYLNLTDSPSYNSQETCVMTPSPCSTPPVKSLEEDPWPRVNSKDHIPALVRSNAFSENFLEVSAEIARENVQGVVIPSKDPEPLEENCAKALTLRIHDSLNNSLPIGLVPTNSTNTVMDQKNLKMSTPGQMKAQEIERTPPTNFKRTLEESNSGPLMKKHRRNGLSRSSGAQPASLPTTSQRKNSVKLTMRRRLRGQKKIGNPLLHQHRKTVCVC
Method in brief: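 RapidFire MS readout of dephosphorylated VEPPL-S-QETFS product, with 1 uM isotope-labelled peptide standard. Reaction: 10 nM WIP1, 2 uM phosphopeptide substrate, 5 min, room temperature, after 1 h compound preincubation; stopped with 0.5% formic acid.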

[3] = biological target: Protein phosphatase 1D (Homo sapiens) (UniProt O15297); assay: Rhodamine-PBP qHTS Assay for Modulators of WT P53-Induced Phosphatase 1 (WIP1) (AID 1347425)
Method in brief: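 The read-out is the change in Rhodamine-PBP fluorescence (f1 - f0, ex 525/em 598 nm) as Pi is released, read each minute for 11 min. Final reaction: 5 nM WIP1, 10 uM phosphopeptide VEPPL-pS-QETFS, 10 uM Rh-PBP, 50 mM Tris-HCl pH 7.5, 30 mM MgCl2. Compound was preincubated with enzyme for 1 hour at room temperature.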

[4] = Primary qHTS for inhibitors of La Crosse Virus (LACV) - induced cell death in SH-SY5Y cells (AID 1508616);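 further: top concentration of the series differs between compounds; higher means more rescue of cells from virus-induced death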
Method in brief: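 Cytopathicity rescue screen: compounds pinned onto SH-SY5Y cells, which are then infected with LACV (MOI 0.01) and held 6 days at 37C. Percent activity is scaled between infected DMSO control and uninfected DMSO control.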

[5] = biological target: Calcium and integrin-binding protein 1 (Homo sapiens) (UniProt Q99828); assay: Primary qHTS for Identification of Calcium Integrin Binding Protein 1 (CIB1) Competitor (AID 1508620);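 further: GST tagged CIB1 binding a fluorescein labelled alphaIIb integrin peptide tracer; top concentration of the series differs between compounds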
Sequence of Calcium and integrin-binding protein 1 (Homo sapiens) (Q99828 whole entry, looked up): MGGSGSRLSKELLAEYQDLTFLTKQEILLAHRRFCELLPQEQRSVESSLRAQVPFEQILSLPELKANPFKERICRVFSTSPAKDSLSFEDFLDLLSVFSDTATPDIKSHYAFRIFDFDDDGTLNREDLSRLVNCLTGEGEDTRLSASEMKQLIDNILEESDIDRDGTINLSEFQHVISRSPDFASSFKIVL
Method in brief: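 Fluorescence polarization competition: GST-tagged CIB1 (1 uM final) preincubated with compound 15 min at room temperature, then FITC-labelled alphaIIb peptide (100 nM final) added. After 15 min at room temperature, polarization read at Ex 480/Em 540.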

[6] = A High-Content qHTS Against Drug Library for the Identification of Small Molecules that Inhibit DYT1 Early Onset Primary Dystonia-Associated Cell Pathology (AID 1645839; calls by dose curve; further: series mostly up to about 46 µM)
Method in brief: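 Cells were seeded and left for 24 h, then dosed with compound alongside tetracycline induction of mutant EGFP-TorsinA. They were incubated for 48 h, fixed in 4% paraformaldehyde, permeabilized and imaged for mislocalization (%pathology) and cell count.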

[7] = Primary qHTS for small molecule stabilizers of the endoplasmic reticulum resident proteome: Secreted ER Calcium Modulated Protein (SERCaMP) assay (AID 1508630)
Method in brief: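 The SH-SY5Y reporter protocol was run at 3 concentrations up to 38.3 uM (primary) or 11 concentrations (follow-up): 16 h compound, 100 nM thapsigargin for 4 h, then extracellular luciferase luminescence.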

Measured: Potency

CC(=O)N[C@@H](CCC(=O)O)C(=O)O
not listed: [7]
inactive: all other assays above

C[C@H]1[C@H]2CC[C@H]3[C@@H]4CC=C5C[C@@H](N(C)C)CC[C@]5(C)[C@H]4CC[C@]23CN1C
not listed: [5]
inactive: all other assays above

NS(=O)(=O)c1cc(C(=O)O)cc(N2CCCC2)c1Oc1ccccc1
not listed: [7]
inactive: all other assays above

CC(=O)OC[C@H]1O[C@@H](n2ncc(=O)[nH]c2=O)[C@H](OC(C)=O)[C@@H]1OC(C)=O
not listed: [7]
inactive: all other assays above

CCOC(=O)[C@@](C)(N)Cc1ccc(O)c(O)c1
not listed: [7]
inactive: all other assays above

CCCCCCCCCCCCCCCC(=O)O
not listed: [5] | [7]
inactive: all other assays above

CC(=O)Nc1ccc(OC(=O)c2ccccc2OC(C)=O)cc1
not listed: [7]
inactive: all other assays above

CCCCNc1ccc(C(=O)OCCOCCOCCOCCOCCOCCOCCOCCOCCOC)cc1
not listed: [7]
inactive: all other assays above

CC(=O)Nc1ccc(OCC(O)CNC(C)C)cc1 (stereo not drawn)
not listed: [5]
inactive: all other assays above

CN(C)CCOC(=O)C(c1ccccc1)C1(O)CCCC1 (stereo not drawn)
not listed: [7]
inactive: all other assays above

O=C(N/N=C/c1ccc([N+](=O)[O-])o1)c1ccc(O)cc1
not listed: [5] | [6]
inactive: all other assays above

O=C(O)Cc1csc(-c2ccc(Cl)cc2)n1
not listed: [7]
inactive: all other assays above

CCOc1ccccc1OCCN[C@H](C)Cc1ccc(OC)c(S(N)(=O)=O)c1
not listed: [7]
inactive: all other assays above

CC(C)n1c(/C=C/[C@@H](O)C[C@@H](O)CC(=O)O)c(-c2ccc(F)cc2)c2ccccc21
not listed: [7]
inactive: all other assays above

Cc1ccc(O)c([C@H](CCN(C(C)C)C(C)C)c2ccccc2)c1
inactive: [1] | [2] | [3] | [5]

CCOc1ccc(NC(C)=O)cc1
not listed: [5] | [6]
inactive: all other assays above

COc1cc(NS(=O)(=O)c2ccc(N)cc2)ncn1
not listed: [7]
inactive: all other assays above

Cc1cccc(C)c1NC(=O)c1ccccc1C(=O)O
not listed: [7]
inactive: all other assays above

FC1(F)C(F)(F)C(F)(F)C2(F)C(F)(F)C(F)(F)C(F)(F)C(F)(F)C2(F)C1(F)F (stereo not drawn)
not listed: [7]
inactive: all other assays above

O=S(=O)(O)c1ccc(O)cc1
not listed: [7]
inactive: all other assays above

O=C(Nc1ccc([N+](=O)[O-])cc1)Nc1ccc([N+](=O)[O-])cc1
not listed: [7]
inactive: all other assays above

CCCCN1C[C@H](O)[C@@H](O)[C@H](O)[C@H]1CO
not listed: [7]
inactive: all other assays above

CC1(C)OC[C@@H]2O[C@@]3(C(=O)O)OC(C)(C)O[C@H]3[C@@H]2O1
not listed: [7]
inactive: all other assays above

CC(=O)NO
not listed: [7]
inactive: all other assays above

CCCCCCCCOc1ccc(C(=O)c2ccccc2)c(O)c1
not listed: [7]
inactive: all other assays above

O=C(O)c1ccc(S(=O)(=O)N(Cl)Cl)cc1
not listed: [7]
inactive: all other assays above

C[C@@]12C(=O)OC(=O)[C@]1(C)C1CCC2O1
active: [1] 13.3 µM
inactive: [2] | [3] | [5] | [7]

CCCc1ncc(C[n+]2ccccc2C)c(N)n1
not listed: [7]
inactive: all other assays above

CC1CCc2c(N3CCC(O)CC3)c(F)cc3c(=O)c(C(=O)O)cn1c23 (stereo not drawn)
not listed: [7]
inactive: all other assays above
